According to the supplement of paper PMC10849652:
Targets with a hit are over-represented here; the source holds about 7,900 in all. About 0.6% of all pairs of compound and target were hits. A number with no mark means an inactive call.

Compound: COC1=CC=C(C=C1)CN2C=CC3=C2C=C(C=C3)C(=O)NO
Test: log2 fold change, soluble protein after heating vs DMSO (PISA); higher = thermal stabilisation; K562 cells, 10 uM, 30 min; active = over 0.2 and 3.5 SD of the protein, either way, in both replicates (recomputed)
How it was run: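 K562 cells (2×10^6 cells/mL) were treated with 10 μM compound for 30 min, and aliquots were heated for 3 min over 48°C-58°C. Pooled aliquots were extracted in PBS with 0.5% NP-40 at 4°C, and the supernatant after 21,000xg for 90 min was measured by TMTpro 16plex LC-MS/MS with channel sums equalised. Reported thermal stability, relative to control samples and from duplicates, is a log2 fold change.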

Chain of UniProt Q92538 (Q92538 whole entry, looked up): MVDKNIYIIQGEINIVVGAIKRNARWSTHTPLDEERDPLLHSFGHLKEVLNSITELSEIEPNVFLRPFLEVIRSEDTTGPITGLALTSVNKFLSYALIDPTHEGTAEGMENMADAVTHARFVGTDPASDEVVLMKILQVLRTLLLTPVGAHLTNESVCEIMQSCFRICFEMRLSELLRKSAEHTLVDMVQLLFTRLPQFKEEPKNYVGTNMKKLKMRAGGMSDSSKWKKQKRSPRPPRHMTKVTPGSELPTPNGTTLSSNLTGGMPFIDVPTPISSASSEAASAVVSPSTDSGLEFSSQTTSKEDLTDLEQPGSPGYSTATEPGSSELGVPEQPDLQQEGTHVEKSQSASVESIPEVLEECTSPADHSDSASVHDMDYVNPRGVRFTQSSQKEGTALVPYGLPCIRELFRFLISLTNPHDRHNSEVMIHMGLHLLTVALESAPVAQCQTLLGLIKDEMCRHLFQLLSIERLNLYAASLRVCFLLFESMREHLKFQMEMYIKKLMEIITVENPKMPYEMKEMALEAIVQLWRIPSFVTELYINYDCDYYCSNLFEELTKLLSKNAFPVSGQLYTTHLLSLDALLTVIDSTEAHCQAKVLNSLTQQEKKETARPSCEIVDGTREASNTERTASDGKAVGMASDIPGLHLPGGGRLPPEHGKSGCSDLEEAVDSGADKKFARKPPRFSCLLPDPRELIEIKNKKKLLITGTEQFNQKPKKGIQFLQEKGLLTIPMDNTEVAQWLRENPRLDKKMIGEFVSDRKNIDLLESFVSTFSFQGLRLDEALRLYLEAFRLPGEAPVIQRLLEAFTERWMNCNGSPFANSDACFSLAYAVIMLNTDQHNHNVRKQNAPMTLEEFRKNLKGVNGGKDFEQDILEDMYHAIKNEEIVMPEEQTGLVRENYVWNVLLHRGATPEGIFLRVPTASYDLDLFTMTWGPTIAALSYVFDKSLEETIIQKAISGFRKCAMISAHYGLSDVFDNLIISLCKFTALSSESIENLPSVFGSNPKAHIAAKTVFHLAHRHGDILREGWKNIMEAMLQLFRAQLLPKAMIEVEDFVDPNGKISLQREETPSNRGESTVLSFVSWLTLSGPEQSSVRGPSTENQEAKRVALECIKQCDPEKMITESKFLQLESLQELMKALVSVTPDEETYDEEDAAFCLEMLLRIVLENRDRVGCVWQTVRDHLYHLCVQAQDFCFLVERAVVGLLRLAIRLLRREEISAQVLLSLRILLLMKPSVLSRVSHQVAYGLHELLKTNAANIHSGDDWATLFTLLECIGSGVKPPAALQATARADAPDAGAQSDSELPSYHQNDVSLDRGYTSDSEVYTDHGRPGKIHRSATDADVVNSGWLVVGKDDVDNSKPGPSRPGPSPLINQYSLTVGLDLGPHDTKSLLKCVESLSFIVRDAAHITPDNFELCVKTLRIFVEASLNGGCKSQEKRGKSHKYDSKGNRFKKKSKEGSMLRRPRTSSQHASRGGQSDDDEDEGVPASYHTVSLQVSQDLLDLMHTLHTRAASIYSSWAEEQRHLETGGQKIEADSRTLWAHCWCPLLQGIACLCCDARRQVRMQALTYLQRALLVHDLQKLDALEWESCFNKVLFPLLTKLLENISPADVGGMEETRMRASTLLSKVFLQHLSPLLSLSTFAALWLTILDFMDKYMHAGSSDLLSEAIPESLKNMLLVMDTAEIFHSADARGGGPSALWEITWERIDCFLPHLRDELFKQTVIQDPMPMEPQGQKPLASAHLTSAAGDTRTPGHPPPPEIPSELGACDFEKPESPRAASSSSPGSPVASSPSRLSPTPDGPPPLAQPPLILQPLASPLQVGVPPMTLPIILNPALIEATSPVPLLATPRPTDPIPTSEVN
Chain of UniProt Q8NB37 (Q8NB37 whole entry, looked up): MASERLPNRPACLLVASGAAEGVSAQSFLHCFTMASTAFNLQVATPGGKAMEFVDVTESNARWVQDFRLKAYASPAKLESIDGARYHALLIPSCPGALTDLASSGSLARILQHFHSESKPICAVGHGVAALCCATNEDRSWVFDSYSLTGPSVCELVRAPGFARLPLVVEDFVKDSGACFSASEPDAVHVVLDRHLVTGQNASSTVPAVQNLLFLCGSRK
Chain of UniProt P00367 (P00367 whole entry, looked up): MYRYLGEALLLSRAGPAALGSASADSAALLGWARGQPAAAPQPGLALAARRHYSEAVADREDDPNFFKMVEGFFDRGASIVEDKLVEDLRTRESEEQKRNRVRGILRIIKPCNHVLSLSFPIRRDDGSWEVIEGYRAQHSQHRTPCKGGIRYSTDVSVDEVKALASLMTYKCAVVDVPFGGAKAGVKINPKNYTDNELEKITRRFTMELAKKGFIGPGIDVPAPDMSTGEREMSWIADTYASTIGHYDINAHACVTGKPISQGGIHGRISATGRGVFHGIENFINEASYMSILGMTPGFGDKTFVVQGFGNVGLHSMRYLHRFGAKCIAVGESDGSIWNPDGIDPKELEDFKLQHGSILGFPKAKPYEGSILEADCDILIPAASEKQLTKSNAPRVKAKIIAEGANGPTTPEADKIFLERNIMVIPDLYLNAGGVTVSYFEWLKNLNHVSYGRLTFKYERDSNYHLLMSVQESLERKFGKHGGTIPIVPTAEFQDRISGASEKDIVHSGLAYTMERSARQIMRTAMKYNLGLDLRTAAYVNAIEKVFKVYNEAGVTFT
Chain of UniProt Q7Z4H3 (Q7Z4H3 whole entry, looked up): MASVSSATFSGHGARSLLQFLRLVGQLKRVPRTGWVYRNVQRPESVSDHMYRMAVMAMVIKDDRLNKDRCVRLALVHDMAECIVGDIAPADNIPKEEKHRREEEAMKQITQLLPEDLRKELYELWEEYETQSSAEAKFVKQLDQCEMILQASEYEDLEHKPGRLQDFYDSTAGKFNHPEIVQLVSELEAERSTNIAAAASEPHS
Chain of UniProt Q96I24 (Q96I24 whole entry, looked up): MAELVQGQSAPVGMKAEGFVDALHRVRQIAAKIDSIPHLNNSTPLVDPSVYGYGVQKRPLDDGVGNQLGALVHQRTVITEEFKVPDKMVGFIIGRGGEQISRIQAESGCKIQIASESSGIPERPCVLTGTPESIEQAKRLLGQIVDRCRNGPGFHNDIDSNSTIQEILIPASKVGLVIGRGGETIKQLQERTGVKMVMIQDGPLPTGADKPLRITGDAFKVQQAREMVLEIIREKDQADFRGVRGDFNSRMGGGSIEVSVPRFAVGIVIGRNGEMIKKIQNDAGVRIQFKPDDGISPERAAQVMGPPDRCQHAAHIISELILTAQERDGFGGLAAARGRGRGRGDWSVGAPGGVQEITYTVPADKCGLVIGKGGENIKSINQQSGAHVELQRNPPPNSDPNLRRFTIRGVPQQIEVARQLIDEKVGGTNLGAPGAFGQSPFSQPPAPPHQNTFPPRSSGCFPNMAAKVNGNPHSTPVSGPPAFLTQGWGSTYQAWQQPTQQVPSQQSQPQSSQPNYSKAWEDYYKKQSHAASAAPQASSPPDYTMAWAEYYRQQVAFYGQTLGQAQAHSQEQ
Chain of UniProt Q9Y3D6 (Q9Y3D6 whole entry, looked up): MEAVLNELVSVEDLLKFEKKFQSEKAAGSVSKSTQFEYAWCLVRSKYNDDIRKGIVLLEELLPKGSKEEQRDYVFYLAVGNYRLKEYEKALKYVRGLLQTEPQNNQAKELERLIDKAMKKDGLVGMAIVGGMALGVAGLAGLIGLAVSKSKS
Chain of UniProt Q658Y4 (Q658Y4 whole entry, looked up): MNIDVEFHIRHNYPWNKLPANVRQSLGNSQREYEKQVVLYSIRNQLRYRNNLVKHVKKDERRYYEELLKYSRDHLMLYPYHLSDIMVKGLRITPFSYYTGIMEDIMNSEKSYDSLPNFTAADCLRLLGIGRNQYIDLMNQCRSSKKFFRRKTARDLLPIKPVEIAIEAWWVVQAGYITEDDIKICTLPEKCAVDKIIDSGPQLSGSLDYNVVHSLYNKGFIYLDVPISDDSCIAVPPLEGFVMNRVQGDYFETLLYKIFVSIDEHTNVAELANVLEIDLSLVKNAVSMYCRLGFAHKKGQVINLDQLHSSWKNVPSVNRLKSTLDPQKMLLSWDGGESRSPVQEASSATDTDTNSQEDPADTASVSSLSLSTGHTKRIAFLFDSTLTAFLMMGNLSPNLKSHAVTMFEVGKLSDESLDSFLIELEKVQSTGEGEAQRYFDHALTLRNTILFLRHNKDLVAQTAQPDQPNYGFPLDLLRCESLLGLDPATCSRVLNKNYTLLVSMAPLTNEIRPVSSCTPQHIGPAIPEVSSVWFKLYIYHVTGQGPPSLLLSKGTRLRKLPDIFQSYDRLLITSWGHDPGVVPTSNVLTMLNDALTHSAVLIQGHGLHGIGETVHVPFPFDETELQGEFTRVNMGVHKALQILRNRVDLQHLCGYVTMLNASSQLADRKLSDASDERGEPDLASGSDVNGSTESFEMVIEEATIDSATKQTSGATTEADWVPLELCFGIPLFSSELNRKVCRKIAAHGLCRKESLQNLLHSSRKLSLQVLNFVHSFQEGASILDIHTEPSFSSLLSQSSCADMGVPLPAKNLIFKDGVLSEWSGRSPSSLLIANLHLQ
Chain of UniProt Q9UKD1 (Q9UKD1 whole entry, looked up): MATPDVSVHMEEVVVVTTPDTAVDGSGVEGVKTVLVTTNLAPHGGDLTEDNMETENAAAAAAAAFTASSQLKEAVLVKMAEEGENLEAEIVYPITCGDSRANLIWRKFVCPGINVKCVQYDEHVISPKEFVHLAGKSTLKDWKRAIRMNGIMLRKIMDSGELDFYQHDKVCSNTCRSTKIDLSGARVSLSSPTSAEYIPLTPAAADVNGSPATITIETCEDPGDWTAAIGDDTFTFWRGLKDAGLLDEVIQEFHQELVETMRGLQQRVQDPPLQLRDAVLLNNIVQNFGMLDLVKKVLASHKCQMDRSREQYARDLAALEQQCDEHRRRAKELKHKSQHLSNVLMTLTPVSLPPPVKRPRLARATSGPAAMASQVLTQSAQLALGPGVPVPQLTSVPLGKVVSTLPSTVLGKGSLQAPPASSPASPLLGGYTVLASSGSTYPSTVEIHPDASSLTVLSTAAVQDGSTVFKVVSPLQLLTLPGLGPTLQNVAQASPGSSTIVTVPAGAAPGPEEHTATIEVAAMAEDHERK

Target | log2 fold change
GAPVD1 isoform 6 (UniProt Q14C86) | 0.003
IDH3A (UniProt P50213) | 0
GALNT4 (UniProt Q8N4A0) | -0.029
HMOX2 (UniProt P30519) | 0.444 (active)
HIP1R (UniProt O75146) | -0.011
GBF1 (UniProt Q92538) | -0.005
HSD17B12 (UniProt Q53GQ0) | 0.069
GABPA (UniProt Q06546) | 0.01
HTATIP2 isoform 3 (UniProt Q9BUP3) | -0.003
HDDC2 (UniProt Q7Z4H3) | -0.098
HLTF (UniProt Q14527) | -0.027
GATD1 (UniProt Q8NB37) | -0.104
HP1BP3 (UniProt Q5SSJ5) | 0.041
GTF3C4 (UniProt Q9UKN8) | -0.038
FUCA1 (UniProt P04066) | -0.014
FAM91A1 (UniProt Q658Y4) | -0.081
GLRX3 (UniProt O76003) | 0.005
GAGE12F (UniProt P0CL80) | -0.007

Target | log2 fold change
HDGFL2 (UniProt Q7Z4V5) | 0.032
GMEB2 (UniProt Q9UKD1) | -0.027
GLYR1 (UniProt Q49A26) | -0.024
FNTA (UniProt P49354) | 0.162
IFI30 (UniProt P13284) | 0.04
GABARAPL2 (UniProt P60520) | 0.185
HIKESHI (UniProt Q53FT3) | -0.051
GSTM4 (UniProt Q03013) | 0.027
FIS1 (UniProt Q9Y3D6) | -0.016
IDI1 isoform 2 (UniProt Q13907) | -0.314 (active)
HNRNPH1 (UniProt P31943) | 0.069
HIST2H3A (UniProt Q71DI3) | 0.037
FHOD1 (UniProt Q9Y613) | -0.044
GLUD1 (UniProt P00367) | -0.012
FBXO7 (UniProt Q9Y3I1) | 0.037
HIC2 (UniProt Q96JB3) | -0.067
FUBP3 (UniProt Q96I24) | 0.129
